# From PubChem BioAssay
# Records with an inconclusive call do not appear. The source made the active and inactive calls. Unless noted, no cut-off is given here; in the data, nearly all actives have AC50 up to about 26 µM.
# Legend:
# [1] = growth inhibition of DIPG glioma cells, dose response, cell-based, SU-DIPG-XVII, MIPE5.0, CellTiter-Glo, qHTS (AID 1347060); conditions: SU-DIPG-XVII viability, CellTiter-Glo ATP luminescence;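 note: cells exposed to compound for 48 hours before viability readout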
# [2] = growth inhibition of DIPG glioma cells, dose response, cell-based, SU-DIPG-XIII, MIPE4.0, CellTiter-Glo, qHTS (AID 1347061; cut-off not given, nearly all actives have AC50 up to about 37 µM;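 note: cells exposed to compound for 48 hours before readout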); conditions: SU-DIPG-XIII viability, CellTiter-Glo ATP luminescence
# [3] = growth inhibition of DIPG glioma cells, dose response, cell-based, JHH-DIPG-1, MIPE4.0, CellTiter-Glo, qHTS (AID 1347062; cut-off not given, nearly all actives have AC50 up to about 27 µM;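 for AC50: cells exposed to compound for two days before readout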); conditions: JHH-DIPG-1 viability, CellTiter-Glo ATP luminescence
# [4] = viability loss in pontine glioma line – cell-based, SU-DIPG-XXV, MIPE5.0, CellTiter-Glo, qHTS, dose response (AID 1347065); conditions: CellTiter-Glo ATP luminescence;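 note: cells exposed to compound for 48 hours before ATP readout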
# [5] = SU-DIPG-VI glioma cell viability, MIPE4.0 library, CellTiter-Glo luminescence, qHTS (AID 1347066; cut-off not given, nearly all actives have AC50 up to about 30 µM;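 note: cells exposed to compound for 48 hours before readout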); conditions: CellTiter-Glo ATP luminescence
# [6] = SU-DIPG-XXV glioma cell viability, MIPE5.0 library, qHTS (AID 1347068; cut-off not given, nearly all actives have IC50 up to about 30 µM;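 for IC50: cells exposed to compound for 48 hours before viability readout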)
# [7] = growth inhibition of DIPG glioma cells, dose response, cell-based, SU-DIPG-IV, MIPE4.0, CellTiter-Glo, qHTS (AID 1347063; cut-off not given, nearly all actives have AC50 up to about 30 µM;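 note: compound exposure lasted 48 hours before the viability readout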); conditions: SU-DIPG-IV viability, CellTiter-Glo ATP luminescence
# [8] = growth inhibition of DIPG glioma cells, dose response, cell-based, SU-DIPG-XIII, MIPE5.0, CellTiter-Glo, qHTS (AID 1347064; cut-off not given, nearly all actives have AC50 up to about 23 µM;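 for AC50: cells exposed to compound for 48 hours before the viability read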); conditions: SU-DIPG-XIII viability, CellTiter-Glo ATP luminescence
# [9] = JHH-DIPG-1 glioma cell viability, MIPE5.0 library, CellTiter-Glo luminescence, qHTS (AID 1347067); conditions: JHH-DIPG-1 glioma viability, CellTiter-Glo ATP luminescence;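 note: cells exposed to compound for 48 hours before readout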
# [10] = sensitizers of A549 cells to miR-34 induction, primary screen, imaging, A549 dox-inducible miR-34, nuclei and caspase counts (AID 1347080;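 active = compounds whose cell count with miR-34 switched on is under 0.7 times the count with it off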); conditions: A549 miR-34 inducible, Hoechst nuclei count, 48 h
# [11] = survival rescue of mitochondrial mutant cells in low glucose, primary screen, MELAS cybrids, Rieske KO mouse fibroblasts, CellTiter-Glo (AID 1508586;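 active = mean z-score across replicates of 1.96 or higher in either the MELAS or the Rieske mutant cell line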;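 note: z relative to plate mean and SD of compound and empty wells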)
compound,measurement,setting,value
COc1cccc(OC)c1-c1cc(C(=O)NC2(C(=O)O)C3CC4CC(C3)CC2C4)nn1-c1ccnc2cc(Cl)ccc12 (stereo unspecified),AC50,[1],14800 nM (active)
same,outcome,[2],inactive
same,outcome,[3],inactive
same,AC50,[4],18600 nM (active)
same,outcome,[5],inactive
same,outcome,[6],inactive
CC(=O)Nc1ccc([C@H](C)C(=O)Nc2ncc(C(C)C)s2)cc1,AC50,[1],934 nM (active)
same,AC50,[2],4690 nM (active)
same,AC50,[7],2640 nM (active)
same,AC50,[8],2950 nM (active)
same,AC50,[4],1860 nM (active)
same,AC50,[9],3320 nM (active)
same,IC50,[6],2950 nM (active)
CCN(C(=O)c1c(O)c2c(Cl)cccc2n(C)c1=O)c1ccccc1,AC50,[1],8330 nM (active)
same,outcome,[2],inactive
same,AC50,[3],14800 nM (active)
same,outcome,[8],inactive
same,outcome,[5],inactive
same,fold change,"[10]; stronger effect = lower value, cell number ratio, induced over uninduced",0.884 (inactive)
same,fold change,[10]; measured here: relative caspase fold change +Dox/-Dox,0.907
same,cell count,"[10]; measured here: total cells with miR-34 induction, stronger effect = lower value",8690
same,cell count,[10]; measured here: total cells without miR-34 induction,9820
same,z-score,"[11]; MELAS cybrid survival, CellTiter-Glo 48 h, stronger effect = higher value",-0.321 (inactive)
same,z-score,"[11]; Rieske KO mouse fibroblast survival, CellTiter-Glo 72 h",0.483
Cc1c(CN2CCN(S(C)(=O)=O)CC2)sc2c(N3CCOCC3)nc(-c3cnc(N)nc3)nc12,AC50,[1],661 nM (active)
same,AC50,[2],332 nM (active)
same,AC50,[7],23.5 nM (active)
same,AC50,[8],525 nM (active)
same,AC50,[4],166 nM (active)
same,AC50,[5],526 nM (active)
same,AC50,[9],1050 nM (active)
